Data as given in the supplement of paper PMC11732987, “Enantioselective OTUD7B fragment discovery through chemoproteomics screening and high-throughput optimisation” (Communications Chemistry, 2025).
Unmarked numbers belong to inactive results.

How the values were obtained:
Assay in all cases: log2 ratio of Biotin-Ahx-Ub-VS probe labelling (fragment/DMSO); higher = less target engagement (more negative = stronger competition), active = hit call of the paper (q ≤ 0.05, log2 ratio ≤ -1)
Settings in all cases: compound concentration: 200 uM; treatment time: 3 h
[1] = target: T1, ALG13 (UniProt Q9NP73)
T1 sequence (whole entry): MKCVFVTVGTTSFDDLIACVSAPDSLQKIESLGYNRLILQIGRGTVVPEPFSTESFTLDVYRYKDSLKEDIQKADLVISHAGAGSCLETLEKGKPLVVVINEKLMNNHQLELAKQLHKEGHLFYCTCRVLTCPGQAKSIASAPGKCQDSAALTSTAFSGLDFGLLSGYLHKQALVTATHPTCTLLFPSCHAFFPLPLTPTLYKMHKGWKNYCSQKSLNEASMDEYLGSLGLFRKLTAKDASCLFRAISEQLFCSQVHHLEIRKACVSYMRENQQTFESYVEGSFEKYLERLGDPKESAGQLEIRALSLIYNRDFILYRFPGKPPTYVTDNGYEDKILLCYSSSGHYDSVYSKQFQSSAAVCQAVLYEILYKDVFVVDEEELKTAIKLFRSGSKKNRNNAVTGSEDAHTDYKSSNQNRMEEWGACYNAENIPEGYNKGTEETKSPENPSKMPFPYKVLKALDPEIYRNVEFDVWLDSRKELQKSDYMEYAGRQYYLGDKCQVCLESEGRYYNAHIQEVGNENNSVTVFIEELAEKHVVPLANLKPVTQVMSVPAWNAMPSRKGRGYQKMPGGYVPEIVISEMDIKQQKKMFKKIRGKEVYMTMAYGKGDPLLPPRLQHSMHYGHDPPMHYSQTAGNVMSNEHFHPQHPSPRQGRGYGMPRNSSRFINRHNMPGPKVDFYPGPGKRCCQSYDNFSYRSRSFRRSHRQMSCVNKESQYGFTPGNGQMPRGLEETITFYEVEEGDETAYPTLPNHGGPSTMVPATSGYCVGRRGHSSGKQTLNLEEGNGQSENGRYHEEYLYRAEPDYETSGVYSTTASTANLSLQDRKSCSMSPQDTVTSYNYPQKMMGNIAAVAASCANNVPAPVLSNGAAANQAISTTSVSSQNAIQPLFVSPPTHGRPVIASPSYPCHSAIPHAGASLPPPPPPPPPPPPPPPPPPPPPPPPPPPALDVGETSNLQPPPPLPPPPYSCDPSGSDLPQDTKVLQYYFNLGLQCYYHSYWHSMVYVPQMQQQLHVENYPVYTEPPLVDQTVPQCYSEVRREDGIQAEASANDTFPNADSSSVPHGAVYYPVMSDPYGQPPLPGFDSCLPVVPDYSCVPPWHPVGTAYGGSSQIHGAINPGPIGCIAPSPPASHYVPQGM
Outline: (§1)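 HEK293T lysate, 495 µg per sample in Tris/CHAPS/IGEPAL buffer with protease inhibitors, was treated in triplicate with fragment at 200 µM or vehicle for 3 h and then with Biotin-Ahx-Ub-VS at 0.5 µM final for 1 h. Labelled DUBs were NeutrAvidin-enriched, digested with LysC and trypsin, and run by diaPASEF LC-MS/MS. Spectronaut label-free quantities were global-median-normalised, and values are average log2 fragment/vehicle ratios by unpaired t-test on proteins with ≥2 unique peptides.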

[2] = target: ATXN3 (UniProt P54252)
Outline: as §1

[3] = target: T2, BAP1 (UniProt Q92560)
T2 sequence (whole entry): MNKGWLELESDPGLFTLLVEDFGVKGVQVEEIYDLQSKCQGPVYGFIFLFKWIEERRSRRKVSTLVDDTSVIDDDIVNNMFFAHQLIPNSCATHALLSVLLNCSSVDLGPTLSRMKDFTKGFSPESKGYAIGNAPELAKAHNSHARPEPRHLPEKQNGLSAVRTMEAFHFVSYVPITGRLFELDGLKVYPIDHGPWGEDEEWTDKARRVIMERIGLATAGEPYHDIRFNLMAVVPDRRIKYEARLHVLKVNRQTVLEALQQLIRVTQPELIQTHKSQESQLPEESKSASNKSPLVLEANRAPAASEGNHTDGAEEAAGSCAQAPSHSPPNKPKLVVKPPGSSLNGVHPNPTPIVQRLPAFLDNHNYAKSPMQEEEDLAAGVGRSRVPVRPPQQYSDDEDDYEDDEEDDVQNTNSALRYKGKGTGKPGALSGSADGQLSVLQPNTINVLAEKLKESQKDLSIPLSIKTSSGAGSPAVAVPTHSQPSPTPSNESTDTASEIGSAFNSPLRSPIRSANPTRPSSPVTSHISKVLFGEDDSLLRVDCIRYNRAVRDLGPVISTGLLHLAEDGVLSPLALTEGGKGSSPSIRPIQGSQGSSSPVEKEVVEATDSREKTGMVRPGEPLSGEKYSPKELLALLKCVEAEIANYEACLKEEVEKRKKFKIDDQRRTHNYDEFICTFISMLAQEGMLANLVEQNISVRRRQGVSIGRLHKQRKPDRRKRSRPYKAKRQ
Outline: as §1

[4] = target: EIF3F (UniProt O00303)
Outline: as §1

[5] = target: EIF3H (UniProt O15372)
Outline: as §1

[6] = target: T3, FAM105A (UniProt Q9NUU6)
T3 sequence (whole entry): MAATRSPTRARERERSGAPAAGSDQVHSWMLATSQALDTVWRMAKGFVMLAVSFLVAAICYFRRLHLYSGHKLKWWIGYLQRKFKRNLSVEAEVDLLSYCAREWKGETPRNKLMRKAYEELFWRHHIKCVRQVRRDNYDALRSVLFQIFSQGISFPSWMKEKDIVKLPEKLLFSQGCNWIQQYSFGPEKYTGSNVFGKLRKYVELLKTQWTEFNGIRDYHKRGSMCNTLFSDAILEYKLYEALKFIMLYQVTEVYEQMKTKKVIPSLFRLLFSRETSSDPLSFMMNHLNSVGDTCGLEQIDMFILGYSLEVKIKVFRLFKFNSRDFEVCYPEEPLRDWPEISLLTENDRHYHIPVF
Outline: as §1

[7] = target: OTUB1 (UniProt Q96FW1)
Outline: as §1

[8] = target: T4, OTUD4 (UniProt Q01804)
T4 sequence (whole entry): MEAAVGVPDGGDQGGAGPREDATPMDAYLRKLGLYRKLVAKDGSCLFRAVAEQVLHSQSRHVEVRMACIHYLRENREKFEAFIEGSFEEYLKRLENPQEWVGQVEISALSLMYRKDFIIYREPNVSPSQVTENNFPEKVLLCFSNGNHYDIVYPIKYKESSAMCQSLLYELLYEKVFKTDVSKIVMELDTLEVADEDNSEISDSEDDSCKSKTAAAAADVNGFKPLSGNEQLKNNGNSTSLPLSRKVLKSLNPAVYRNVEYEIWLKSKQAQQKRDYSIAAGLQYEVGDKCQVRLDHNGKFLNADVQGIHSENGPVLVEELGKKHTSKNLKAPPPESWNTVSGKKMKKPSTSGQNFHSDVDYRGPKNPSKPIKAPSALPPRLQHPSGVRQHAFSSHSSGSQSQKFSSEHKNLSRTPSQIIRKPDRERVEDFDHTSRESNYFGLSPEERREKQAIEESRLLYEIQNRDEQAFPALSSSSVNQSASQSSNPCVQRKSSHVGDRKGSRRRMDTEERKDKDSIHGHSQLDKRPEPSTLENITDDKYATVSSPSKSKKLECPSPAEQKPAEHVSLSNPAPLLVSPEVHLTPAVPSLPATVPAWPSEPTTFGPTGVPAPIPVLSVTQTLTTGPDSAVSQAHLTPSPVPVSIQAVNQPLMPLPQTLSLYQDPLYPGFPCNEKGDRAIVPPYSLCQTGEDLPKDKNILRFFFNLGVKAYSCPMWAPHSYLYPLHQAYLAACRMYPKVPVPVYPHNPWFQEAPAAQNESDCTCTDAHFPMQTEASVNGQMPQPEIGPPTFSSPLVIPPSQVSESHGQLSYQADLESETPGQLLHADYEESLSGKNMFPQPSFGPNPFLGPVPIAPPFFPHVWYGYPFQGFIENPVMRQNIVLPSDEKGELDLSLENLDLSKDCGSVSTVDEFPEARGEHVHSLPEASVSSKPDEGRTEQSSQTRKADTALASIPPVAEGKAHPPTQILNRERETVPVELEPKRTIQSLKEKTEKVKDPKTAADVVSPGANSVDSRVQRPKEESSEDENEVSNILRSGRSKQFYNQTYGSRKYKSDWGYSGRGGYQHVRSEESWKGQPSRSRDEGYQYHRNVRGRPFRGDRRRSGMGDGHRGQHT
Outline: as §1

[9] = target: T5, OTUD5 (UniProt Q96G74)
T5 sequence (whole entry): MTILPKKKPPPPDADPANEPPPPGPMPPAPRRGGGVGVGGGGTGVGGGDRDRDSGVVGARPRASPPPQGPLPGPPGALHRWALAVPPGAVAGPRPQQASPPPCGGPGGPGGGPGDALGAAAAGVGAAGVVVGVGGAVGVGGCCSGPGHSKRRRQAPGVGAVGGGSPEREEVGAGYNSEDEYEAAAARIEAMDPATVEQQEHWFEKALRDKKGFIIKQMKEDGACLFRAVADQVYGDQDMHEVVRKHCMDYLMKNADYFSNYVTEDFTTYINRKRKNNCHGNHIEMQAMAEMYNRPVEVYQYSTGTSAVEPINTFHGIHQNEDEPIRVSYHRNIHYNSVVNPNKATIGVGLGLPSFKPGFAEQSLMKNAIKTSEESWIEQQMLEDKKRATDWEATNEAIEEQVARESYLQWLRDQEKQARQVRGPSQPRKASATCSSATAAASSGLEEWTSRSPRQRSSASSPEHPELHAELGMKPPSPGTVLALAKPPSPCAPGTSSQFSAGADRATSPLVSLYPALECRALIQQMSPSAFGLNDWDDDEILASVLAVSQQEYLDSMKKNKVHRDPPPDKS
Outline: as §1

Chain of EIF3F (O00303 whole entry): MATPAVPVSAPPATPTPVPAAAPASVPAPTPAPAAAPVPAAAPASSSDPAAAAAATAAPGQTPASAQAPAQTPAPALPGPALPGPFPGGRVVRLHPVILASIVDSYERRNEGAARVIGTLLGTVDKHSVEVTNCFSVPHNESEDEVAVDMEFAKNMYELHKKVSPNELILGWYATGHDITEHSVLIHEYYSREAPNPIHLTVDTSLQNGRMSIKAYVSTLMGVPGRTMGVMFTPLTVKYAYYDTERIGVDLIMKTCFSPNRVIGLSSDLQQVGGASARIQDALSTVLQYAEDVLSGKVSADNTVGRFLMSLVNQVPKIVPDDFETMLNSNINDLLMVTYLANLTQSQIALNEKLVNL
Chain of ATXN3 (P54252 whole entry): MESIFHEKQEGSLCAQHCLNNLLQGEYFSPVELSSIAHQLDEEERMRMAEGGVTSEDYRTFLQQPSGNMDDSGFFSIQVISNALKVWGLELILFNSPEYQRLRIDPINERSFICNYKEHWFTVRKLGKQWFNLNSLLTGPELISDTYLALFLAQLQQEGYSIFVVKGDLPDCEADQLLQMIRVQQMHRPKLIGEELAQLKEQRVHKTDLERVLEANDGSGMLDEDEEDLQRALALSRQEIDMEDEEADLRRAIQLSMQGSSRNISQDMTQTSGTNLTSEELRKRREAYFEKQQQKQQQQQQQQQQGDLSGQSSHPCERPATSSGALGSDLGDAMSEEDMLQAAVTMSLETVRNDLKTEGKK
Chain of EIF3H (O15372 whole entry): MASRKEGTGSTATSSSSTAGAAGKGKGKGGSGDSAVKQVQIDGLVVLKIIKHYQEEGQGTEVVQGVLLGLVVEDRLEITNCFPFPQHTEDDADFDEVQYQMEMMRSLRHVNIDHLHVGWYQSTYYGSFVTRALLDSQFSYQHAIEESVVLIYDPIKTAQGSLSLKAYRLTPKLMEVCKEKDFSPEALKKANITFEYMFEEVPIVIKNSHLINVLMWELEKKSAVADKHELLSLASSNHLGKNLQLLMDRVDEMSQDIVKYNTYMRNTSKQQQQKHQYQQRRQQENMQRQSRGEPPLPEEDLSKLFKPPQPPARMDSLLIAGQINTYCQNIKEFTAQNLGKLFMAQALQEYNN
Chain of OTUB1 (Q96FW1 whole entry): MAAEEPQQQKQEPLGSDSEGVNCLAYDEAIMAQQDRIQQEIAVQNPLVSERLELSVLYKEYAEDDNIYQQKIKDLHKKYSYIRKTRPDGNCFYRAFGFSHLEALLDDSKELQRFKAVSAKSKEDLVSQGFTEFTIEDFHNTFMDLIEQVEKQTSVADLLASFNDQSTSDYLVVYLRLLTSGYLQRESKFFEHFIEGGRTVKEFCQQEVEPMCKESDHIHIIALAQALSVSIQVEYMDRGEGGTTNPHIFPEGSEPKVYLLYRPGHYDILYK

SMILES	log2 ratio of Biotin-Ahx-Ub-VS probe labelling [1]	log2 ratio of Biotin-Ahx-Ub-VS probe labelling [2]	log2 ratio of Biotin-Ahx-Ub-VS probe labelling [3]	log2 ratio of Biotin-Ahx-Ub-VS probe labelling [4]	log2 ratio of Biotin-Ahx-Ub-VS probe labelling [5]	log2 ratio of Biotin-Ahx-Ub-VS probe labelling [6]	log2 ratio of Biotin-Ahx-Ub-VS probe labelling [7]	log2 ratio of Biotin-Ahx-Ub-VS probe labelling [8]	log2 ratio of Biotin-Ahx-Ub-VS probe labelling [9]
O=C(CCl)N1CCOCCC1c1ccccc1 (stereo not drawn)	-0.00764	0.117	-0.446	-0.267	0.204	0.0466	-0.0821	-0.0459	0.0776
CN(C(=O)CCl)c1nc2ccccc2s1	0.217	-0.82	-0.457	-0.117	0.0319	0.108	-0.597	-0.0109	-1.02 (active)
